# From PubChem BioAssay
# LYPLA1 counter = blocks human lysophospholipase 1, a PME1 counter-screen | O75608 | recombinant LYPLA1, FP-Rh probe fluorescence polarization | inhibition, % at 5.9 µM | 320,000 compounds, 0.16% hits | AID 2174;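 active = inhibition above the mean of all tested compounds plus 3 SD, set per campaign, cut at about 14% in these data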;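 also: inhibitors block serine hydrolase probe labeling of LYPLA1 so polarization falls; 0% = enzyme with DMSO and 100% = wells lacking LYPLA1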
# PAD4 FP inh = inhibitors of human PAD4. Q9UM07. recombinant PAD4, RCA probe fluorescence polarization. inhibition, % at 6.36 µM. 330,000 compounds, 0.41% hits. AID 485272;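 active = percent inhibition above a cutoff equal to the mean of all tested compounds plus 3 SD, cut at about 15% in these data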;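 also: 0% = PAD4 with RCA probe and DMSO and 100% = probe without PAD4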
# GSTO1 counter = blocks human GSTO1 in RBBP9 counter-screen. recombinant GSTO1, activity-based probe fluorescence polarization. P78417. inhibition, % at 5.96 µM. 300,000 compounds, 1.1% hits;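 active = inhibition above the campaign mean inhibition plus 3 SD, cut at about 35% in these data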;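 also: 0% = GSTO1-1 with DMSO and 100% = wells lacking GSTO1-1 enzyme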
# Target sequence (P78417 whole entry, looked up): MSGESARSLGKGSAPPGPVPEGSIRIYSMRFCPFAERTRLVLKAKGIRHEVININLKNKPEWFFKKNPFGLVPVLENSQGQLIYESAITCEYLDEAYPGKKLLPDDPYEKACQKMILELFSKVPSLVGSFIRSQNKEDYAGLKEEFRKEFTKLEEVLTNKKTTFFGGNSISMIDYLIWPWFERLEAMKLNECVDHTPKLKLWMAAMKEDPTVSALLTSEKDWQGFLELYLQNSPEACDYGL
# LYPLA2 counter = counter-screen for PME1 inhibitors: inhibitors of human LYPLA2; O95372; recombinant LYPLA2, FP-Rh probe fluorescence polarization; inhibition, % at 5.9 µM; 320,000 compounds, 0.38% hits; AID 2177;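 active = inhibition above the screen-wide mean plus 3 SD, limit set per campaign, cut at about 26% in these data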;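 also: 0% = LYPLA2 with DMSO and 100% = wells lacking LYPLA2 enzyme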
# Fam108B inh = blocks mouse Fam108B hydrolase in RBBP9 counter-screen | recombinant Fam108B, FP-Rh probe fluorescence polarization | inhibition, % at 9.51 µM | 300,000 compounds, 0.33% hits | AID 1947;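 active = inhibition above the screen mean inhibition plus 3 SD, computed separately per campaign, cut at about 18% in these data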;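 also: inhibitors lower polarization as less probe binds the enzyme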
# PME-1 inh = blocks human protein phosphatase methylesterase 1. Q9Y570. recombinant PME-1, FP-Rh probe fluorescence polarization. inhibition, % at 5.9 µM. 320,000 compounds, 0.53% hits. AID 2130;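 active = inhibition above the campaign mean of all compounds plus 3 SD, cut at about 26% in these data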;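 also: competitive labeling of PME-1 active site by serine hydrolase directed probe; 0% = PME-1 with DMSO and 100% = wells lacking PME-1 enzyme; inhibitors block probe labeling so polarization falls and inhibition rises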
# Target sequence (Q9Y570 whole entry, looked up): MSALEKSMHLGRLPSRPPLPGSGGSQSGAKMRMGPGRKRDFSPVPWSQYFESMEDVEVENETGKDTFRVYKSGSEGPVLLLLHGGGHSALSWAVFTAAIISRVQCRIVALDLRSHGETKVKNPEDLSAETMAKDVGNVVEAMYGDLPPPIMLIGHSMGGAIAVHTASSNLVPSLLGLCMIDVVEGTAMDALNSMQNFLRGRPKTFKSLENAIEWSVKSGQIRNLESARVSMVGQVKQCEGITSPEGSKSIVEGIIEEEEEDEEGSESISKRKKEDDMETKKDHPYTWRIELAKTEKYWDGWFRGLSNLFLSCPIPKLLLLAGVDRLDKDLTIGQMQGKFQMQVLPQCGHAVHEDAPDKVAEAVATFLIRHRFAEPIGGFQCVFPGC
# GSTO1 inh conf = confirmation of human GSTO1 inhibitors; shares compounds with GSTO1 counter; recombinant GSTO1, probe fluorescence polarization; inhibition, % at 5.96 µM; 2,400 compounds, 54% hits;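 active = inhibition above the primary screen's cutoff, its mean inhibition plus 3 SD, cut at about 35% in these data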;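 also: loss of polarization as inhibitors block binding of rhodamine sulfonate ester activity probe; 0% = GSTO1 with DMSO and 100% = wells lacking GSTO1 enzyme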
# GSTO1 recomb ABPP = inhibitors of recombinant human GSTO1; shares compounds with GSTO1 counter; gel ABPP SE-Rh probe fluorescence; inhibition, % at 1 µM; 130 compounds, 30% hits; AID 463110;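 active = inhibition of the enzyme GSTO1 above about 75%, limit read from the data; inactive = inhibition below that limit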
# * marks the source's active call; other numbers are inactive results; / = no result given. Only some compounds are listed: those with a hit (about 1.8% of all), similar ones and a draw of the others.
SMILES,LYPLA1 counter,PAD4 FP inh,GSTO1 counter,LYPLA2 counter,Fam108B inh,PME-1 inh,GSTO1 inh conf,others
Cc1ccc(N(C(=O)c2csnn2)C(C(=O)NCc2ccccc2)c2ccccn2)cc1 (stereo not given),1.7,-6.0,3.4,6.5,-0.3,0.6,/,
CCNc1ccc(Br)cc(C(=O)/C=C/c2ccc(Cl)cc2Cl)c1=O,-3.0,-3.4,42.6*,6.0,1.0,23.3,6.8,
CCOc1ccc(CN(C)C(=O)CCl)cc1,2.1,-4.8,80.7*,2.1,1.6,-1.8,97.6*,GSTO1 recomb ABPP=71.0
Cc1c(C(=O)NC2CCN(Cc3ccccc3)C2)oc2c(Cl)cccc12 (stereo not given),-3.8,-6.5,1.4,-5.1,-2.6,5.5,/,
CC[C@]12c3[nH]c4cc(-c5ccco5)ccc4c3CCN1C(=O)[C@@H](CC(=O)NCCCN(C)C)C[C@@H]2C(=O)N1CCN(C(=O)c2ccco2)CC1,/,0.4,/,/,/,/,/,
O=C(CN(c1ccc(F)cc1)S(=O)(=O)c1ccc2c(c1)OCCO2)NCc1ccccn1,-3.5,-1.2,10.3,-5.0,-3.2,3.3,/,
CC(C)CN(C(=O)Cn1c(Cl)nc2c1c(=O)n(C)c(=O)n2C)C1CCS(=O)(=O)C1 (stereo not given),-4.6,-1.1,0.8,1.6,-3.2,-5.8,/,
O=C(O)c1ccc(NC2=C(Cl)C(=O)c3ccccc3C2=O)cc1,1.7,-10.1,79.1*,0.7,13.5,-0.6,48.8*,
CC1CCN(c2c(NCc3ccc(C(=O)N4CCN(C5CCCCC5)CC4)cc3)c(=O)c2=O)CC1,3.0,-0.1,7.8,10.2,5.5,-5.3,/,
O=C(CCc1ccc(O)c(O)c1)N/N=C/c1ccc2c(c1)OCO2,-4.8,3.9,43.8*,-6.2,1.3,-5.3,11.5,
O=c1c(N2CCOCC2)coc2ccccc12,1.1,0.6,0.8,2.3,0.5,2.1,/,
COC(=O)CCC(=O)OC1(C)C(=O)C=C2C=C(C3CC3)N(c3cccc(C#N)c3)C=C2C1=O (stereo not given),1.7,-10.9,58.0*,0.4,6.2,5.4,7.5,
COC(=O)/C=C1\S/C(=N/NC(=O)c2ccccc2)NC1=O,3.3,-2.5,4.5,6.2,5.5,1.8,/,
COCCCNC1=C(Cl)C(=O)c2ccccc2C1=O,0.4,-11.2,48.4*,-1.6,1.5,2.6,12.5,
COc1ccc(Br)cc1C1N2CC3(C)CN1CC(C)(C2)C3=O (stereo not given),-0.1,-2.6,4.7,4.6,3.1,6.7,/,
CCCCn1c(N)c(S(=O)(=O)c2ccc(C)cc2)c2nc3ccccc3nc21,-14.2,-3.6,-15.2,-21.7,-11.6,0.5,/,
Cc1c(O)cccc1C(=O)N[C@@H](CSc1ccccc1)[C@H](O)CN1C[C@H]2CCCC[C@H]2C[C@H]1C(=O)NC(C)(C)C,-7.3,1.4,-3.5,-0.1,-2.7,-14.6,/,
Oc1ccc(Br)cc1CNc1cccc2cccnc12,-15.1,-7.5,46.1*,-12.7,4.0,10.8,5.6,
O=C(CCl)NNC(=O)c1c(O)c2ccccc2[nH]c1=O,3.2,1.3,88.7*,4.0,4.7,-0.3,96.9*,
O=C(COc1cccc(F)c1)N[C@@H](Cc1ccccc1)c1nc2ccccc2[nH]1,-3.1,-0.2,4.0,-0.5,1.9,5.5,/,
O=C(c1ccccc1)c1nn(-c2ccc(Cl)cc2)c(=O)cc1C(F)(F)F,-0.3,2.1,76.1*,-3.5,5.5,-0.2,78.5*,
COC(=O)CC1C(=O)NC2CCCCC2N1C(=O)CCl (stereo not given),0.6,3.6,54.0*,-6.2,1.3,-4.4,79.0*,
CCOc1cc(CNc2ccc(O)cc2)cc(Br)c1OCc1ccccc1F,7.2,7.8,80.4*,13.2,6.7,20.7,1.1,
Oc1ccc(NCc2ccccc2OCc2ccccc2)cc1,7.2,-5.7,83.9*,7.3,5.2,23.6,6.9,
Oc1ccc(/C=N/Nc2cc(N3CCCC3)nc(N3CCCC3)n2)cc1O,-5.8,1.1,46.5*,-8.4,6.4,5.7,78.9*,
SMILES,LYPLA1 counter,PAD4 FP inh,GSTO1 counter,LYPLA2 counter,Fam108B inh,PME-1 inh,GSTO1 inh conf,others
COc1ccc(OC)c(/C=C/c2ccc3cccc(O)c3n2)c1,-1.5,-8.3,16.5,-4.0,3.7,8.2,/,
CC(=O)C(C(C)=O)c1c(Cl)c(O)c(O)c2c(C(=O)c3ccccc3)coc12,-1.5,-0.6,57.9*,-1.5,-0.3,7.4,7.5,
COc1cc2c(cc1OC)C(c1cc(Br)ccc1F)N(C(=O)CCl)CC2 (stereo not given),-2.7,0.1,85.5*,5.0,-4.9,31.2*,96.1*,GSTO1 recomb ABPP=87.0*
CCCNC(=O)c1nc(C)n(-c2cc(Cl)ccc2Cl)n1,-4.7,1.6,-2.3,-2.3,-3.5,-0.6,/,
C/C(=N\Nc1cc(-c2ccccc2)nc(-c2ccccc2)n1)c1ccc(O)c(C)c1,-10.2,-2.0,2.2,-5.7,11.8,2.4,/,
COc1ccc(S(=O)(=O)NCc2ccc(C(=O)N3CCN(c4ccccn4)CC3)cc2)cc1,-1.1,4.3,-0.6,8.4,-4.2,8.6,/,
CC1=NN(c2ccc(C)cc2C)C(=O)C1C(c1ccccc1)C1C(=O)N(c2ccc(C)cc2C)N=C1C (stereo not given),0.0,12.9,44.0*,10.7,8.3,1.6,9.2,
O=C1c2ccccc2C(=O)C12OC2c1cccc2ccccc12 (stereo not given),-2.7,-15.1,75.4*,3.6,1.4,2.8,70.5*,
Cc1ccc(SC/C(O)=C(\C#N)c2nc3ccccc3s2)cc1,3.1,-1.9,49.2*,-3.0,10.0,5.7,47.9*,
CCC(C)(C)NC(=O)CN(CC1CCCO1)C(=O)CNS(=O)(=O)c1ccccc1 (stereo not given),3.8,-0.3,8.7,11.5,-1.8,-2.9,/,
Cc1ccc(-n2nc(C(=O)NCc3ccc(C)o3)c3c4ccccc4n(C)c3c2=O)cc1,-3.0,2.0,0.4,-4.1,-5.4,-3.5,/,
Nc1ccc(N=Nc2ccccc2)c2ccccc12,-1.0,-0.2,4.5,6.3,8.7,11.5,/,
NC1=C(Br)C(=O)c2ccccc2C1=O,1.0,3.6,65.5*,1.7,5.3,7.5,28.2,
Cc1ccc(C(=O)CSc2nnnn2C(C)C)c(C)c1,3.4,-1.6,39.4*,7.3,-1.0,2.0,37.5*,
COc1c(-c2ccc(O)cc2)oc2cc(O)cc(O)c2c1=O,1.0,-3.3,24.2,7.2,2.6,-2.0,/,
Clc1ss/c(=N\c2ccccn2)c1Cl,-0.2,-3.0,61.4*,0.7,-1.1,1.8,44.6*,
CCN(Cc1ccc(OC)c(F)c1)C(=O)CCl,-0.9,-4.9,98.3*,7.5,2.1,-2.5,100.7*,GSTO1 recomb ABPP=47.0
S=c1[nH]c2ccccc2n2c(=S)[nH]nc12,2.1,2.5,59.4*,4.6,1.1,-1.2,38.5*,
Cc1cccc(C(=O)N/N=C/c2ccc[nH]2)c1,0.2,3.4,6.4,3.4,0.3,1.6,/,
N#CC1=C(N)SC(N)=C(C#N)C1c1cccc(O)c1,-12.8,-11.5,0.7,-14.0,-18.6,-24.1,/,
O=C(c1ccc(Cl)c(Cl)c1)N1CCC(=O)N(C(COCc2ccccc2)Cc2ccccc2)CC1 (stereo not given),-4.5,-0.5,-1.8,-0.5,-0.7,14.3,/,
